A selection: hits, their analogues and other compounds. The true share with any hit is near 7.8%.
MARV entry inh = blocks Marburg virus binding to or entry into cells | Potency, µM (top dose mostly 37.8 µM), for the others: at the highest dose activity change, negative = inhibition, hits mostly inhibitors | Marburg virus pseudotyped entry inhibition, cell reporter | 300,000 tested, 1.8% active; calls by dose curve; tested in HEK293 cells; further: potency means the concentration at half of the fitted maximal effect
HCMV inh = human cytomegalovirus inhibition. HFF cells, HCMV-luciferase reporter, 72 h; stronger effect = lower value. activity change, negative = inhibition, % at 57.5 µM. 410,000 tested, 4.5% active; in the data active means activity change below about -60%; inconclusive means no clear call, values can overlap the other calls; inactive means above about -39%
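Human foreskin fibroblasts infected with luciferase-reporter HCMV at MOI 1 PFU/cell, compounds at two doses. Luciferase measured 72 h post infection; normalized to buffer-only basal and Salinomycin (10uM) controls.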
Vaccinia mCherry = inhibitors of vaccinia virus infection (mCherry reporter signal) | 310,000 tested, 0.63% active | Vaccinia virus mCherry reporter infection, fluorescence | Potency, µM (series often up to 36.5 µM), inactives show at the top dose activity change, negative = inhibition, actives largely listed as inhibitors; calls by dose curve; tested in A549 cells; further: potency means the concentration at half of the fitted maximal effect; nearly all actives have a fitted effect of over 35% in size
Vaccinia Venus = vaccinia inhibition (Venus reporter) | AID 720580 | Potency, µM (top dose mostly 36.5 µM), without a hit: top-dose activity change, negative = inhibition, actives largely listed as inhibitors | Vaccinia virus Venus reporter expression, fluorescence | 330,000 tested, 0.46% active; calls by dose curve; tested in A549 cells; further: potency means the concentration at half of the fitted maximal effect; nearly all actives have a fitted effect of over 30% in size
Lassa entry inh = blocks Lassa virus binding to or entry into cells. Lassa virus pseudotype entry inhibition, cell reporter. Potency, µM (titrated, usually from 37.9 µM), for the others: top-dose activity change, negative = inhibition, actives largely listed as inhibitors. 300,000 tested, 1.2% active; calls by dose curve; tested in HEK293 cells; further: potency means the concentration at half of the fitted maximal effect; nearly all actives have a fitted effect of over 50% in size
HCV inh = blocks hepatitis C virus; Potency, µM (series often up to 41.8 µM), for the others: top-dose activity change, negative = inhibition, hits mostly inhibitors; 340,000 tested, 3.4% active; Huh7.5.1 HCVcc-Cre infection, luciferase reporter, 44 h; active means well fitted inhibition curve with a large enough effect; inconclusive means small, poorly fitted or top-dose-only effect, or another doubt; inactive means no such curve, though single readings can be large or run the other way; further: potency means the concentration at half of the fitted maximal effect
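After 44 h co-culture of compound, cells and HCVcc-Cre (~0.5 moi), substrate is added for 15 min at room temperature and luciferase measured over 15 sec. Cells were seeded at 1,000/well and pre-cultured 4 h.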
Starred values were filed as active, the others as inactive; i = inactive; u = inconclusive; x = no result given; [ ] = remark or other dose. On the % scale 0 is the no-effect control and ±100 the full control effect.

SMILES | MARV entry inh | HCMV inh | Vaccinia mCherry | Vaccinia Venus | Lassa entry inh | HCV inh
Cc1cc(C)cc(NC(=O)c2cc(S(=O)(=O)N3CCc4ccccc43)cn2C)c1 | x | -20.0 | -14.4% | -16.1% | u | x
CSCCC(NC(=O)c1ccccc1Br)C(=O)NCc1ccc(F)cc1 (stereo not given) | x | -63.1* | x | x | x | 4.7%
Cc1ccc(NC(=S)c2nc3ccccc3[nH]2)c(C)c1 | u | 49.6 | u | -27.6% | u | -14.6%
CCN(c1ccccc1)S(=O)(=O)c1ccc(Cl)c(C(=O)NCCc2ccc(OC)cc2)c1 | u | -22.2 | -14.5% | -13.3% | u | -27.7%
Cc1cccc(CNC(=O)CN2C(=O)CCCc3ccccc32)c1 | x | u | -10.1% | -6.6% | 18.3%[46.1 µM] | x
CCOc1ccc2oc(=O)cc(CN3CCN(C(=O)c4cccc(F)c4)CC3)c2c1 | -3.6%[46.1 µM] | -29.5 | -7.7% | -4.7% | -1.4%[46.1 µM] | x
O=C(c1ccccc1-n1cccn1)N1CCOc2c(cc(-c3ncc(C(F)(F)F)cc3Cl)cc2OCC2CCCO2)C1 (stereo not given) | x | x | -7.9% | -4.6% | x | x
COc1ccc(C(=O)Nc2nc(-c3ccc([N+](=O)[O-])cc3)c(-c3ccccc3)s2)cc1 | -4.8% | -18.4 | x | 2.2% | -25.6% | 6.31µM*
Cc1cc(N/N=C/c2ccc(Cl)cc2Cl)nc(NCc2ccccc2)n1 | u | -24.9 | -25.4% | u | -16.5% | u
CCN(CC(O)COCc1ccc(Cl)cc1)C1CCCCC1 (stereo not given) | u | -13.3 | -4.4% | -9.5% | -46.7% | u
COc1ccc(Nc2nc(OC)nc(N3CCOCC3)n2)cc1 | x | -38.2 | x | x | x | -0.1%
O=C(Nc1sc2c(c1C(=O)O)CCCC2)c1cccc(Cl)c1 | x | 27.8 | x | x | x | -2.1%
CCc1ccc(NC(=O)c2ccc3c(=O)n4c(nc3c2)CCCCC4)cc1 | x | -38.1 | -6.2%[7.34 µM] | -3.8%[7.34 µM] | x | 10µM*
C#CC[N+](C)(C)CCCCCCCCCC | -16.6% | -98.1* | 15.8µM* | 14.1µM* | -29.1% | u
O=c1[nH]c(=O)n(-c2cccc3ccccc23)c(O)c1C=NCc1ccc2c(c1)OCO2 | 20.8% | -108.3* | x | x | 15.3% | 6.7%
Cc1cc(C)cc(Nc2nc3cc(Cl)c(Cl)cc3nc2-n2nc(C)cc2C)c1 | 1.0%[46.1 µM] | -6.3 | i | -10.6% | -1.5%[46.1 µM] | x
NS(=O)(=O)c1ccc(NCc2ccccc2OCc2ccc(F)cc2)cc1 | u | u | x | u | -29.3% | -15.7%
COC(=O)CC=C[C@H](C)[C@@H](OCc1ccccc1Br)C(C)C | 14.1%[14.2 µM] | x | x | x | u | x
CN(C)C1=NC[C@H](Cc2ccccc2)N1CCCC1CCCCC1 | x | -3.0 | u | -20.6% | x | 3.98µM*
O=C(C1CCN(Cc2cccs2)CC1)N1CCN(Cc2ccc3c(c2)OCO3)CC1 | u | -103.6* | -2.7% | -10.1% | -0.5% | u
O=C(N/N=C/c1cccnc1)c1ccccc1OCc1cccc(Br)c1 | u | u | 2.4% | -2.2% | -15.2% | u
CC(C)COc1ccc(C/C(N)=N/n2cnnc2)cc1 | 1µM* | -94.3* | i | -12.0% | u | 14.1µM*
CCOC(=O)C1(CCOC)CCN(C(=O)Cc2ccsc2)CC1 | x | 63.0 | x | x | x | 7.1%
O=C(NC1CCCCC1)C(c1ccccc1F)N(C(=O)c1csnn1)C1CCCC1 (stereo not given) | u | -60.2* | -24.3% | 1.5% | -4.0%[46.1 µM] | 4.3%
COC(=O)c1ccc(N2CCC(c3cc(-c4ccc(OC)cc4)n[nH]3)CC2)c([N+](=O)[O-])c1 | u | -33.3 | x | x | u | 11.2µM*
SMILES | MARV entry inh | HCMV inh | Vaccinia mCherry | Vaccinia Venus | Lassa entry inh | HCV inh
O=C(Nc1ccc2nc3n(c(=O)c2c1)CCCC3)c1cc([N+](=O)[O-])ccc1F | 7.08µM* | x | -20.0% | -24.4% | 3.26µM* | u
CC(C)NC(=O)c1ccc(-n2c(-c3ccccc3)cc3c2CCCCC3)cc1 | x | u | i | -3.7% | 17.0%[46.1 µM] | x
COc1ccc(C(C(=O)NC2CCCC2)N(C(=O)c2ccco2)c2cc3c(cc2C(C)=O)OCO3)cc1OC (stereo not given) | 7.4%[46.1 µM] | -19.2 | -15.3% | -14.1% | -4.9% | 15.8%
CCOC(=O)CSC1=C(C#N)C(c2ccc(Cl)cc2)CC(=O)N1 (stereo not given) | x | 9.3 | -29.8% | -27.0% | x | u
Cn1c(=O)n(CCc2ccccc2)c(=O)c2c1nc1n2CCCN1CCc1ccccc1 | u | -3.4 | x | -31.2% | u | u
C=CCN1C(=O)CC[C@@]23C1=NC(C(=O)OC)=C(C(=O)OC)[C@@H]2N(CC#CC)c1ccccc13 | -20.0%[14.2 µM] | x | x | x | x | x
CCOC(=O)[C@H](C)Sc1nc(-c2cccs2)ccc1C#N | -0.9% | x | x | x | x | x
CCCCC/C=C\C\C=C/C=C/C=C/[C@@H](SC[C@H](NC(=O)CC[C@H](N)C(=O)O)C(=O)NCC(=O)O)[C@@H](O)CCCC(=O)O | x | x | -2.6%[0.293 µM] | -15.2%[0.293 µM] | x | x
O=c1c2c(-c3cccs3)csc2ncn1-c1ccccc1 | -25.7% | -9.5 | x | -19.3% | 14.9% | u
COc1cccc(-c2nc3cc(SC)ccc3cc2CN(C(=O)c2csc(C)n2)C2CC2)c1 | x | x | -7.0% | 12.0% | x | x
Cc1[nH]nc(C(F)(F)F)c1N=NN1CCOCC1 | u | -11.2 | u | u | u | 15.8µM*
COc1cc(C(=O)Nc2nc(-c3ccc(C)cc3)cs2)ccc1OCC(=O)N1CCOCC1 | -2.4% | -30.3 | x | x | 6.5% | 11.2µM*
COc1ccc(NC(=O)Cc2c(SC)c3ccccc3n2Cc2ccccc2)cc1 | u | -86.9* | -15.2% | u | -24.6% | 16.0%
CC1CCN(S(=O)(=O)c2ccc(C(=O)Nc3nnc(C4=COCCO4)o3)cc2)CC1 | x | -70.3* | x | x | x | u
CC(NCc1ccc(Cl)cc1)C(O)c1ccccc1 (stereo not given) | u | -6.7 | -13.1% | 7.9% | 21.7% | 1.5%
Cc1ccc(-c2c3c(=O)n(C)c(=O)n(C)c3c3c(C(F)(F)F)nc4ccccc4n23)cc1 | 8.7%[46.1 µM] | 19.0 | -12.8% | -3.2% | -4.9%[46.1 µM] | x
CSc1ccc(NC(=O)N2CC=C(n3c(=O)[nH]c4ccccc43)CC2)cc1 | u | -15.4 | -16.1% | -29.5% | u | 10µM*
CC1CCCN(CCCNC(=O)c2cc3c(s2)-c2ccccc2OC3)C1 (stereo not given) | 3.16µM* | -66.8* | u | u | u | 11.2µM*
CC(=O)c1c(C)[nH]c(C(=O)NCCc2cccc(C)c2)c1C | -28.6% | 89.3 | u | u | -24.7% | u
Cc1ccc(C)c(NC(=O)CN(C)C(=O)c2cccc(S(=O)(=O)N3CCN(Cc4ccccc4)CC3)c2)c1 | u | u | -2.5% | -16.1% | u | 5.62µM*
Cc1ccc(S(=O)(=O)CCC(=O)N(CCCN2CCOCC2)c2nc3ccccc3s2)cc1 | u | 33.1 | 14.1µM* | u | u | -13.3%
COc1ccc(-c2nc(-c3ccc4c(c3)OCO4)[nH]c2-c2ccc(OC)cc2)cc1 | u | -101.6* | u | u | u | 8.91µM*
C[C@H]1Cc2c(COc3ccccc3)nc3c(c2CO1)CN(C(=O)C1CCCCC1)CC3 | -11.7%[14.2 µM] | x | x | x | x | x

Source: PubChem BioAssay
